Only some compounds are listed: those with a hit (about 1.5% of all), similar ones and a draw of the others.
TPT1 inhibitor: Candida albicans TPT1 enzyme inhibitors, primary screen, biochemical, fluorescence polarization | tRNA 2'-phosphotransferase TPT1 (Candida albicans SC5314) | recombinant caTPT1, FP RNA substrate dephosphorylation | inhibition, % at 5 µM | 300,000 tested, 0.81% active | AID 1962, 2009;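 active means inhibition above the mean of all tested compounds plus 3 SD, set per screening campaign, cut at about 24% in these data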;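 further: plate controls were DMSO alone for no effect and ferristatin control at 100 nM for full effect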
IDE cell activ: human IDE activators in live cells, primary screen, fluorescence polarization, HEK cells, FAbeta-B substrate | FAbeta-B cleavage; 0% vehicle, 100% cell-free pure enzyme wells | activation, % at 5.96 µM | 340,000 tested, 0.073% active | AID 493087, 2011;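 active means activation above the mean of all tested compounds plus 3 SD, set per screening campaign, cut at about 17% in these data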
CRFR2-BP ag: agonists of CRF-BP/CRF-R2 complex, primary screen, cell-based, HEK293, calcium dye fluorescence, uHTS | activation, % at 13.2 µM | CRF-binding protein / CRF receptor 2 complex (human) | 350,000 tested, 0.46% active | calcium dye fluorescence (FLIPR); percent of saturating CRF peptide response | AID 588473, 2011;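 active means activation of at least 50%, plus an integration ratio under a set limit after plate pattern correction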;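 further: plate controls were neutral control wells without compound for no effect and CRF at EC100 for full effect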
RTF Ca sens inh: cardiac RTF calcium sensitivity inhibitors, primary screen, biochemical, IANBD-TnC fluorescence, EC70 calcium | IANBD-labeled cardiac RTF, Ca2+ fluorescence | inhibition, % at 7.15 µM | 340,000 tested, 0.12% active;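 active means inhibition above the mean inhibition of all tested compounds plus 3 SD, cut at about 17% in these data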;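 further: assay run at fixed EC70 calcium of 1.6 mM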
cardiac RTF act: cardiac RTF calcium sensitivity activators, primary screen, biochemical, IANBD-TnC fluorescence, EC20 calcium | activation, % at 7.2 µM | IANBD-labeled TnC RTF fluorescence at EC20 calcium; 0% EC20 calcium, 100% full calcium | 340,000 tested, 0.24% active;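 active means activation above the mean over all tested compounds plus 3 SD, cut at about 30% in these data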;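 further: rise in fluorescence read as greater calcium sensitivity of cardiac thin filaments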
IDE inh: human IDE inhibitors in live cells, primary screen, fluorescence polarization, HEK cells, FAbetaB substrate; Insulin-degrading enzyme (Homo sapiens), P14735; FAbetaB cleavage; inhibition, % at 5.59 µM; 320,000 tested, 0.41% active; AID 434962, 2010;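 active means percent inhibition above the average of all tested compounds plus 3 SD, set per screening campaign, cut at about 16% in these data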;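 further: IDE supplied by intact live HEK cells; FP after avidin binding of uncleaved biotin substrate so inhibition keeps polarization high; 0% = DMSO wells and 100% = 60 µM reference IDE inhibitor Ii1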
caTPT1 confirm: Candida albicans TPT1 inhibitors, confirmation, biochemical, fluorescence polarization, triplicate | 2,400 tested, 74% active | inhibition, % at 5 µM | recombinant caTPT1, RNase T1 coupled | AID 2149, 2009 | shares compounds with TPT1 inhibitor;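 active means inhibition above the primary screen limit, the mean inhibition of all tested compounds plus 3 SD, cut at about 25% in these data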
RNase T1 counter: RNase T1 inhibitors, counter-screen for TPT1 inhibitor project, biochemical, fluorescence polarization | shares compounds with TPT1 inhibitor | RNase T1 cleavage, 1536-well | inhibition, % at 5 µM | 2,400 tested, 83% active | AID 2153, 2009;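 active means inhibition above the solvent-only control well mean plus 3 SD, limit set per screening run, cut at about 23% in these data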;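 further: plate controls were DMSO wells with enzyme for no effect and wells without RNase T1 for full effect; inhibitors block cleavage so intact labeled substrate keeps polarization high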
Target sequence (P00651 whole entry, looked up): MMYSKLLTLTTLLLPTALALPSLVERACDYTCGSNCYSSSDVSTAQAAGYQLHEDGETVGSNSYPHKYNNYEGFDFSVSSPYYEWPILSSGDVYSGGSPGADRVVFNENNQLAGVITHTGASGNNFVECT
Numbers without * were called inactive; . = no result given.

SMILES	TPT1 inhibitor	IDE cell activ	CRFR2-BP ag	RTF Ca sens inh	cardiac RTF act	IDE inh	caTPT1 confirm	RNase T1 counter
CN(C)c1ccc(/C=C(\NC(=O)c2ccccc2)C(=O)NCc2cccnc2)cc1	51*	0	2	-13	2	-1	68*	84*
CCOC(=O)c1c(NC(=S)Nc2ccc(Cl)cc2)sc2c1CCN(C)C2	91*	-12	17	-8	5	13	88*	91*
O=C1/C(=C/C=C/c2ccco2)SC(=S)N1c1ccc(O)cc1	28*	-1	1	6	-6	1	50*	56*
CC(C)c1ccc(/C=C2\CC/C(=C\C=N\N(C)C)C2=O)cc1	80*	1	0	-11	8	-7	75*	82*
COc1nn(-c2nc(-c3ccccc3)cc(C(F)(F)F)n2)cc1[N+](=O)[O-]	55*	-3	5	-26	4	-5	2	5
CCOc1ccc(/C=C/C(O)=C2/C(=O)N(C)C3(C)CC2c2ccccc2O3)cc1OC (stereo not given)	3	-4	3	-18	2	-3	.	.
O=C(NCc1nc2ncc(Br)cc2[nH]1)c1ccccc1	-2	1	1	2	0	-1	.	.
CN(CC(=O)Nc1ccccc1C(F)(F)F)C(=O)C1CC1	.	3	-1	-4	-1	-4	.	.
CCN(CC)c1ccc(/C=N/NC(=O)c2cc(C)nc3ccccc23)cc1	1	-2	0	0	3	10	.	.
CCN(CC)c1ccc(/C=C(\C#N)c2ccccn2)cc1	135*	-20	15	-15	0	16	124*	129*
O=C(Oc1ccc2c(c1)O/C(=C\c1ccncc1)C2=O)c1cccs1	-20	.	8	.	.	7	.	.
COc1ccc(-c2ccc3c(N)c(C(=O)c4ccc(OC)c(OC)c4)sc3n2)cc1	54*	7	4	-19	2	8	60*	70*
COc1cccc(CNCC2CCCO2)c1 (stereo not given)	-4	-3	-2	-2	-3	1	.	.
O=C(Nc1ccccc1F)c1cc(S(=O)(=O)N2CCOCC2)ccc1N1CCOCC1	.	5	1	3	0	.	.	.
CCCc1cc(=O)[nH]c(SCC)n1	-3	-1	0	-12	18	7	.	.
COc1ccc(CC(=O)OCC(=O)NC2CCCC(C)C2C)cc1OC (stereo not given)	.	1	-2	1	-4	1	.	.
CNC[C@@H]1OCc2ccccc2-c2c(n(C)c3ccccc23)C(=O)N([C@H](C)CO)C[C@H]1C	.	.	0	.	.	.	.	.
CCN1C(=O)/C(=C/c2cnn(CC)c2C)SC1=S	5	3	0	-10	-9	1	.	.
Cc1ccc(/C=C2\SC(=S)N(/N=C/c3cc([N+](=O)[O-])ccc3O)C2=O)o1	7	2	4	3	-3	-4	.	.
CC(NC(=O)/C(=C/c1cccc([N+](=O)[O-])c1)NC(=O)c1ccco1)C(=O)O (stereo not given)	130*	-2	2	5	1	6	3	8
Cc1sc2nc(CSc3nc4ccccc4s3)[nH]c(=O)c2c1C	42*	.	.	.	.	0	52*	64*
O=C1OC(c2cccs2)=N/C1=C\c1ccc(-c2cccc(Cl)c2)o1	40*	7	8	-2	4	-1	166*	171*
CNC(=O)c1[nH]cnc1C(=O)Nc1ccccn1	94*	0	3	-8	-2	10	4	8
O=[N+]([O-])c1ccc(N2N=C(c3ccco3)CC2c2ccccc2)cc1 (stereo not given)	135*	-10	51*	-14	13	22*	107*	108*
CCCCOCCCNCC(=O)Nc1ccc(S(N)(=O)=O)cc1	0	4	0	-6	-1	3	.	.
SMILES	TPT1 inhibitor	IDE cell activ	CRFR2-BP ag	RTF Ca sens inh	cardiac RTF act	IDE inh	caTPT1 confirm	RNase T1 counter
COc1ccc(/C(C#N)=C/c2ccccn2)cc1	-5	-2	0	-4	3	6	.	.
CCNc1ccc(Br)cc(C(=O)/C=C/c2c(Cl)cccc2Cl)c1=O	70*	-5	1	-13	4	3	75*	84*
COc1ccc(C(=O)Cn2nnc(-c3ccccc3NC(=O)C3CCCCC3)n2)cc1	30*	7	7	-16	5	3	43*	54*
O=C1N/C(=C/c2ccc(N3CCOCC3)o2)C(=O)N1c1cccc(Cl)c1	82*	-1	8	3	6	5	168*	166*
Cc1[nH]c2ccccc2c1/C=C(\C#N)C(=O)NCc1ccccc1	31*	6	0	-3	-4	1	41*	49*
CC(C)(C)OC(=O)N(CCc1ccccc1)Cc1cccc(OCc2cccc(NC(=O)C3CCCC3)c2)c1	.	2	0	-4	1	.	.	.
COc1cccc(C(=O)NC(=O)Nc2cc(C)on2)c1	27*	-1	5	-4	4	4	12	17
COc1ccc(C(CC(=O)NCC(OC)OC)NS(=O)(=O)c2ccc(Cl)cc2)cc1 (stereo not given)	0	6	1	1	-3	-3	.	.
O=C(Nc1ccc(Cl)c(S(=O)(=O)N2CCCCC2)c1)c1cccnc1	.	-1	1	-12	2	5	.	.
COc1ccc(NC(=O)CN(C)C(=O)c2cn(-c3ccccc3)nc2-c2ccc(Cl)cc2)cc1	0	2	4	-6	-6	3	.	.
COc1ccc(/C=N/NC(=O)c2ccc(O)cc2)cc1CN1CCCc2ccccc21	31*	1	0	1	5	-1	40*	54*
CC1(C2CC2)NC(=O)N(CC(=O)Nc2ccccc2C#N)C1=O (stereo not given)	.	4	5	-12	2	.	.	.
Cc1ccc(/C=C2/NC(=O)N(c3ccccc3)C2=O)o1	-9	-4	1	-5	1	4	.	.
Cc1cc(C)c2c(=O)n(CC(=O)N3CCC(N4CCCCC4)CC3)sc2n1	-1	-56	1	-4	-2	7	.	.

Bioassay records deposited in PubChem BioAssay by several laboratories.
